Experimental findings from PubChem BioAssay AID652054 (National Center for Advancing Translational Sciences (NCATS), 2013) are described below.

The structures appear in SMILES notation. The whole screen tested about 360,000 compounds, of which about 9,100 (2.5%) were called active. Not shown: some 4% with an inconclusive outcome. This is one part of a sample in which actives are shown more often than they occur. A number with no mark means an inactive call. No stated cut-off is given here; in the data, active means max response below about -50%; inconclusive means no clear call, values can overlap the other calls; inactive means above that.
On the % scale 0 is the no-effect control and ±100 the full control effect.

Sequence of D(3) dopamine receptor (Homo sapiens) (P35462 whole entry, looked up): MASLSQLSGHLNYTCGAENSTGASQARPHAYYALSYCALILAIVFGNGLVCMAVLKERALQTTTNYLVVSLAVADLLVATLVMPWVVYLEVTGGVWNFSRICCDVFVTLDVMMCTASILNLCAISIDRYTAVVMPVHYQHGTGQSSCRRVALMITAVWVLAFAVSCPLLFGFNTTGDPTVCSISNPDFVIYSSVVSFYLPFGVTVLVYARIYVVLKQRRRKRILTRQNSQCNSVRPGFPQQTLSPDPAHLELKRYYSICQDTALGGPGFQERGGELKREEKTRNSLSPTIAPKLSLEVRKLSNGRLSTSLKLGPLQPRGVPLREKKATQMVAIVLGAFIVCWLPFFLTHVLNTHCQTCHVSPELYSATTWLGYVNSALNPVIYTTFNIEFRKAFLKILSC

In the assay the target is D(3) dopamine receptor (Homo sapiens) (UniProt P35462). The assay can be described thus: qHTS of D3 Dopamine Receptor Antagonist: qHTS. The settings on record: D3R cells, DiscoveRx beta-arrestin luminescence, antagonist mode; hits give low values. The essentials:
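Cells expressing the human receptor were seeded at 1500 cells/well, incubated overnight at 37 degrees C in 5% CO2, then exposed to library compounds with dopamine controls for 90 minutes at 37 degrees C before luminescent detection.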
With `COc1ccc(NC(=O)c2sc(=O)n(Cc3ccc(S(=O)(=O)N(C)C)cc3)c2C)cc1`, the max response, negative = inhibition is 14.5%.

Turning to `S=c1[nH]nc(-c2ccncc2)n1/N=C/c1ccccc1Cl`, the max response, negative = inhibition was 38%.

For the compound `Cc1ccccc1C(OCCN(C)C)C1CCCCC1` (centres undefined), the max response, negative = inhibition was -100% (active).

As to `CCOC(=O)C1CCCN(C(=O)c2ccc(C)c(F)c2)CC1` (centres undefined), the max response, negative = inhibition is -26.1%.

As to `CCOC(=O)c1c(NC(=O)COC(=O)c2ccc(S(=O)(=O)C(F)F)cc2)sc(C(=O)N(C)C)c1C`, the max response, negative = inhibition is 13%.

Turning to `Cc1ccc(C(C)(C)C)c(OCCCCN2CCCC2)c1`, the max response, negative = inhibition is -80.6% (active).

On to `CCN(CC)CCN(C(=O)c1cccc([N+](=O)[O-])c1)c1nc2ccc(OC)cc2s1`, for which the max response, negative = inhibition is 8.97%.

`Cc1cc(N/N=C\c2ccc(Br)cc2)nc(-n2nc(C)cc2C)n1`: the max response, negative = inhibition is -54.3% (active).

On to `CCC(CC)C(C(=O)NC1CCCC1)N1CCN(c2cc(C)nc3ccccc23)CC1` (centres undefined), for which the max response, negative = inhibition is 14.1%.

As for `O=C(NCCN1CCOCC1)C1CCN(S(=O)(=O)c2ccccc2)CC1`, the max response, negative = inhibition was 31.8%.

In the case of `CCCCC(=O)N(C)c1c(CC)nc2c(OCc3ccc(Cl)cc3Cl)cccn12`, the max response, negative = inhibition is -63.9% (active).

In the case of `Cn1c(=O)n(C)c2cc(S(=O)(=O)N3CCCc4ccccc43)ccc21`, the max response, negative = inhibition was 5.19%.

With `CN(CCO)C(=O)c1nc[nH]c1C(=O)N(C)Cc1ccccc1`, the max response, negative = inhibition is -16.2%.

As to `COc1cccc(-c2sc3ccc(OC)cc3c2-c2ccc(OCCN3CCCCC3)cc2)c1`, the max response, negative = inhibition was -12.2%.

With `CCOc1ccc(Br)cc1CSC(=N)N`, the max response, negative = inhibition is -4.48%.

For the compound `Cc1cc(C)cc(C(=O)NC(=S)Nc2ccc3[nH]c(=O)[nH]c3c2)c1`, the max response, negative = inhibition was -10.1%.

As to `COc1ccc(C2CC(=O)NC(=O)C2)cc1`, the max response, negative = inhibition is -22.1%.

In the case of `CCOc1ccc(/C=C2\SC(=S)N(NC(=O)c3ccncc3)C2=O)cc1OC`, the max response, negative = inhibition was -13.1%.

For `COc1ccc(-c2ccc(CN3C(CC(C)C)C(=O)N(Cc4cn(CC5CCCCC5)nn4)CCS3(=O)=O)cc2)cn1` (centres undefined), the max response, negative = inhibition was 0.993%.

In the case of `CC1=C(C(=O)N2CCOCC2)CC(CC(=O)NCCN2CCOCC2)C(=O)N1CCC1=CCCCC1` (centres undefined), the max response, negative = inhibition is 35.9%.

Consider `CC(C)C1Cc2[nH][nH]c(=O)c2C(c2ccc(Cl)cc2)O1` (centres undefined), for which the max response, negative = inhibition is -0.765%.

`CC(=O)NC(c1ccccc1)c1nc(-c2ccccc2C)cs1` (centres undefined): the max response, negative = inhibition was -13.7%.

For `CC(C)c1cc(C(=O)N/N=C/c2ccoc2)c(O)c(C(C)C)c1`, the max response, negative = inhibition is -60.7% (active).

Turning to `CC(C)NC(=O)N1Cc2cc(C(=O)NCC(F)(F)F)nc(-c3cccc(-c4cc5ccccc5o4)c3)c2[C@@H]1CCO`, the max response, negative = inhibition is 18.7%.

In the case of `COc1ccc(CC2(CO)CCN(Cc3cnn(C)c3)CC2)cc1`, the max response, negative = inhibition was 4.38%.

Turning to `CC(=O)c1c(C)[nH]c(C(=O)NCCCN2CCCC2)c1C`, the max response, negative = inhibition was 11.6%.

In the case of `Cc1ccccc1C#CC1=CC(=O)CC(C)(C)C1`, the max response, negative = inhibition is -9.95%.

In the case of `COc1cccc(CNC(=O)CCC2CCCN(Cc3ccc(OC(F)F)cc3)C2)c1` (centres undefined), the max response, negative = inhibition was -23.3%.

In the case of `Cc1ccc2sc(N(CCN(C)C)C(=O)/C=C/c3cccs3)nc2c1C`, the max response, negative = inhibition is -69.2% (active).

As for `COc1cc(COCC(O)CN2CCN(Cc3ccc4c(c3)OCO4)CC2)cc(OC)c1OC` (centres undefined), the max response, negative = inhibition was -12.9%.

On to `Nc1[nH]c(C(=O)c2ccccc2)c(-c2ccncc2)c1C(=O)NCc1cccc2ccccc12`, for which the max response, negative = inhibition was -9.51%.

`COc1ccccc1CC1(C)C(=O)Nc2ccc(OC(F)(F)F)cc21` (centres undefined): the max response, negative = inhibition was -16.9%.

For `Cc1nnc(NC(=O)CCCOc2ccccc2)s1`, the max response, negative = inhibition was 14.4%.

On to `C=CCN(CC=C)CCOc1ccccc1[N+](=O)[O-]`, for which the max response, negative = inhibition is -52.4% (active).

For `CC1CCC(NC(=O)CNC(=O)c2ccc3ccccc3c2)CC1` (centres undefined), the max response, negative = inhibition was -70% (active).

On to `CC(C)NC(=O)C1(C)CCCCN1Cc1cccc(C(F)(F)F)c1` (centres undefined), for which the max response, negative = inhibition is 0%.

As for `CN(C)CCOC1c2ccccc2-c2ccccc21`, the max response, negative = inhibition is -17.2%.

As to `O=C(Cc1csc(Nc2nc(=S)[nH]c3ccccc23)n1)NCCCN1CCN(c2cccc(Cl)c2)CC1`, the max response, negative = inhibition was -83.7% (active).

For `CC(C)(C)C(=O)c1c(N)[nH]c(C(=O)c2ccccc2)c1-c1ccc(F)cc1`, the max response, negative = inhibition was 4.8%.

For the compound `O=C(CSC1=Nc2ccccc2C2=NC(c3ccccc3)C(=O)N12)NCC1CCCO1` (centres undefined), the max response, negative = inhibition was -66.9% (active).

With `C[C@H]1CN([C@@H](C)CO)S(=O)(=O)c2ccc(Br)cc2O[C@H]1CN(C)C(=O)c1cnccn1`, the max response, negative = inhibition was -8.27%.

Consider `CC1CN(C(=O)CCC(=O)NCCCN2CCC(Cc3ccccc3)CC2)c2cc(Cl)ccc2O1` (centres undefined), for which the max response, negative = inhibition was -69.6% (active).

Consider `CC1CN(c2nc(Nc3ccccc3)nc(N)c2[N+](=O)[O-])CC(C)O1` (centres undefined), for which the max response, negative = inhibition was 14.2%.

Consider `CC=CCn1c(SCCCc2ccccc2)nc2c1c(=O)[nH]c(=O)n2C`, for which the max response, negative = inhibition is 41.3%.

Regarding `Cc1ccc(S(=O)(=O)n2nc(OC(=O)C(C)(C)C)cc2N)cc1`, the max response, negative = inhibition was -4.07%.

In the case of `N#Cc1ccc(-c2ccc3nccn3c2)cc1`, the max response, negative = inhibition was 21.2%.

`COc1ccc(C(O)c2nc(-c3ccc(OC)nc3)cs2)cc1` (centres undefined): the max response, negative = inhibition was -0.57%.

As to `COc1cccc(NC(=O)C2(C)CCN2C(=O)CCC2CCCC2)c1` (centres undefined), the max response, negative = inhibition is 1.34%.

Take `O=[N+]([O-])c1ccc(CN2CC(N3CCC(c4ccccc4)CC3)CS2(=O)=O)cc1` (centres undefined): the max response, negative = inhibition was -23.6%.

With `CSc1ncccc1C(=O)NCC(c1ccco1)N1CCCCC1` (centres undefined), the max response, negative = inhibition is 9.6%.

Turning to `CCCc1ccc(OCC(O)CN2CCN(CCO)CC2)cc1` (centres undefined), the max response, negative = inhibition is 6.19%.

For `Cc1ccccc1-c1nc(NC(C)C)nc2cc(-c3ccccc3)sc12`, the max response, negative = inhibition is 21.7%.

Turning to `O=C(Nc1ccc(N2CCOCC2)cc1)c1cccc2c(-c3ccc(F)c(F)c3)coc12`, the max response, negative = inhibition was -14.5%.

On to `Cc1ccc(-c2nc(CS(=O)(=O)CC(=O)NCc3ccc4c(c3)OCO4)c(C)o2)cc1`, for which the max response, negative = inhibition is -2.53%.

`Cc1nn(C)cc1C(=O)NNC(=S)Nc1ccc(Cl)cc1`: the max response, negative = inhibition is -63.2% (active).

`Cc1ccc(Cc2cnc(N)s2)o1`: the max response, negative = inhibition is -53.2% (active).

With `Cc1cc([N+](=O)[O-])c(NC2CCCCC2)c([N+](=O)[O-])c1`, the max response, negative = inhibition was -7.91%.

As for `CN(CC(=O)O)C(=O)c1ccccc1`, the max response, negative = inhibition is -19.9%.

Take `O=C(C[n+]1ccc2c(c1)nnn2-c1ccccc1)c1ccc(Cl)cc1`: the max response, negative = inhibition was -54.4% (active).

As for `NC(=O)C1(Nc2ccccc2Cl)CCCC1`, the max response, negative = inhibition was -22%.

For `C[C@H]1Cn2cnc(C(=O)N[C@H](C)c3ccccc3)c2C(=O)N1`, the max response, negative = inhibition is -3.02%.

Turning to `N=C(N)SCc1cccc2ccccc12`, the max response, negative = inhibition is -51.3% (active).

In the case of `CC1CC(C)CN(C/C=C/c2ccccc2[N+](=O)[O-])C1` (centres undefined), the max response, negative = inhibition was -73.4% (active).

Regarding `COc1ccc(Nc2oc(-c3ccccc3Cl)nc2C#N)cc1`, the max response, negative = inhibition is -54.1% (active).

On to `O=C(CC1NCCNC1=O)Nc1cc(Cl)cc(Cl)c1` (centres undefined), for which the max response, negative = inhibition was 20.6%.

With `CN1CCN(c2ccncc2S(=O)(=O)N2CCCC2)CC1`, the max response, negative = inhibition is 22.6%.

As for `Cc1ccc(-c2cnc(C(O)c3cc(Cl)cc(Cl)c3)[nH]2)cc1` (centres undefined), the max response, negative = inhibition is 17.6%.

Regarding `CCOC(=O)[C@]12CCCC=C1N(CCC1=CCCCC1)C(=O)[C@H](CC(=O)N1CCCCC1)C2`, the max response, negative = inhibition is 6.86%.

Turning to `O=C(CCN1CCCCC1)Nc1ccc(F)c(F)c1`, the max response, negative = inhibition is 15.9%.

Regarding `COc1ccc(S(=O)(=O)/N=C2\C=C(NS(=O)(=O)c3ccccc3)C(=O)c3ccccc32)cc1`, the max response, negative = inhibition was -59.6% (active).

As for `Cc1[nH]c2ccccc2c1C(=O)CN1CC(C)CC(C)C1` (centres undefined), the max response, negative = inhibition was -3.3%.

As for `OC(c1ccccc1)(c1ccccc1)C1CCN(CCCOc2ccccc2)CC1`, the max response, negative = inhibition was -8.6%.

Turning to `CCNC(=O)C1(C)CCN(Cc2ccc(C(=O)OCC)o2)C1` (centres undefined), the max response, negative = inhibition was -10.7%.

Regarding `CCc1nc2c(OCC(=O)C(C)(C)C)cccn2c1N(C)C(=O)c1ccccc1F`, the max response, negative = inhibition is -24.2%.

For `Cc1cc(Br)cn2c(Cc3ccsc3)c(-c3ccc(C#N)cc3)nc12`, the max response, negative = inhibition was 3.93%.

Take `CCC(c1nnnn1-c1ccc2c(c1)OCCO2)N1CCN(c2ccc(C(F)(F)F)cn2)CC1` (centres undefined): the max response, negative = inhibition is 4.77%.

In the case of `O=C(NCc1ccc2c(c1)OCO2)c1ccc(Cl)s1`, the max response, negative = inhibition was -10.3%.

Regarding `CC(=O)c1cccc(-c2cnc3c(NC=O)cc(-c4cccc(C(=O)N(C)C)c4)cn23)c1`, the max response, negative = inhibition was 39.2%.

For `CCOC(=O)[C@]12CCCC=C1N(Cc1ccc3c(c1)OCO3)C(=O)[C@H](CC(=O)NCc1cccs1)C2`, the max response, negative = inhibition was -6.39%.

As to `Cc1cc(=O)c2ccc(NC(=O)c3ccccc3)cc2[nH]1`, the max response, negative = inhibition is 13.3%.

With `COc1ccc(OCCCC(=O)Oc2ccc(OC)cc2)cc1`, the max response, negative = inhibition was 12.3%.

Take `O=C(NC(c1ccc(-c2ccccc2)cc1)c1cnccn1)C1CCN(CCOc2ccc(Cl)cc2Cl)CC1` (centres undefined): the max response, negative = inhibition is -24.7%.

Take `CCc1nc2ccc(C(=O)NCCNC(C)=O)cn2c1N(CC)Cc1cccc(Br)c1`: the max response, negative = inhibition was 48.8%.

`Cc1cc2c(cc1C)N1C(=O)c3cc4ccccc4cc3NC(=O)C1C(=O)N2` (centres undefined): the max response, negative = inhibition is 0%.

As for `CNc1cncc(-c2ccc(NS(C)(=O)=O)cc2)n1`, the max response, negative = inhibition was -5.71%.

For the compound `CN(CC(=O)NC1CCCCC1)S(=O)(=O)c1ccc(Br)s1`, the max response, negative = inhibition was -7.06%.

Regarding `Nc1ccc2[nH]c(=S)sc2c1`, the max response, negative = inhibition was -18.8%.

On to `O=C(Cc1ccc(-n2c(=O)[nH]c3ccccc3c2=O)cc1)N1CCN(c2cccc(Cl)c2)CC1`, for which the max response, negative = inhibition was 36.6%.

On to `OC[C@@H]1CN(Cc2ccc(Cl)cc2)C[C@H](n2cnc3c(NCc4ccncc4)ncnc32)O1`, for which the max response, negative = inhibition was 17.2%.

Turning to `CN1OC[C@@H]2CN(C(=O)c3cccnc3)[C@H](c3ccc(N4CCCCC4)cc3)C[C@@H]21`, the max response, negative = inhibition was 33.1%.

For the compound `COC(=O)c1ccc2nc(-c3ccc(OC)c(OC)c3)c(Cc3ccccc3)n2c1`, the max response, negative = inhibition was 1.12%.

`CCCCC[C@H](C)N1C[C@@H](COCc2ccccc2)Oc2cc(N3CCC[C@@H]3CO)ccc2S1(=O)=O`: the max response, negative = inhibition is 8.76%.

With `c1ccc2c(c1)nnn2-c1ccncc1`, the max response, negative = inhibition was -16.5%.

In the case of `CC(=O)Nc1sc2c(c1C(c1cccc(F)c1)N1CCN(CCO)CC1)CCCC2` (centres undefined), the max response, negative = inhibition is -60.6% (active).
